Laboratory results from PubChem BioAssay (NCI).
Compounds without any hit were thinned out: in the full panel of roughly 83,000, 20% have a hit.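 Each cell line was grown in a 96-well plate and treated with one concentration of compound for 48 hours. Values below 10 were considered active.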 Values without a mark were called inactive. Active and inactive are the calls of the source.

Tested on: OVCAR-4 ovarian
Assay: NCI-60 one-dose screen, 48 h (100 = growth as untreated, 0 = no growth, -100 = all killed)
Conditions: 10 µM unless noted

Going from C=C1C(=O)O[C@@H]2C[C@@H](C)[C@H](OC)CC(=O)[C@](C)(OC(C)=O)C[C@H](OC(=O)/C(C)=C\C)[C@@H]12 to COc1ccc(-c2oc3cc(O)cc(O)c3c(=O)c2OC)cc1O, the growth falls from 82.3% to 46.2%.

First: O=C1[C@H]2Cc3c([nH]c4ccccc34)[C@@H](c3ccc(Cl)cc3)N2C(=O)CN1C1CCN(Cc2c(Cl)cccc2Cl)CC1
Second: O=C1[C@@H]2Cc3c([nH]c4ccccc34)[C@H](c3c(Cl)cccc3Cl)N2C(=O)CN1C1CCN(Cc2c(F)cccc2F)CC1
The growth of the first is higher: 87.1% for the first, 76.3% for the second.

Compared with COc1ccc(Cn2cc3c(c2-c2ccccc2)CCCc2cnoc2-3)cc1, N/C(=N\OC(=O)CSc1nc2ccccc2s1)c1ccc2ccccc2c1 is higher in growth: 90.2% for the first, 109% for the second.

First: CCOC(=O)C1=C(C)Nc2nc3ccccc3n2C1c1ccccc1 (stereo not drawn)
Second: CCOC(=O)C1=C(C)N=C2Sc3ccccc3N2C1c1ccccc1 (stereo not drawn)
The growth of the first is lower: 83.7% for the first, 91.9% for the second.

First: CS(=O)(=O)c1ccc(-c2nn(-c3ccccc3)cc2/C=N/NC(=O)c2ccncc2)cc1
Second: CCN1C(=O)N(CC)C2SC(N/N=C/c3ccc(OC)cc3)=NC21 (stereo not drawn)
The growth of the first is higher: 104% for the first, 69.1% for the second.

Cc1cc(O)c2c(c1)C(=O)C(c1c(C)cc3c(c1O)C(=O)C=CC3=O)=CC2=O showed a growth of 86.3%.

With N#Cc1c(NC(=O)c2ccccc2C(F)(F)F)sc2c1CCC(=O)C2 the growth was 2.89% (active).
In the case of CN(C)c1ncc(/C=C2\SC(=S)N(Cc3ccccc3Cl)C2=O)s1, the growth is reported as 2.09% (active).
